Results reported in PubChem BioAssay (NCI).
Several values for one entry are separate records, joined by “and”; a condition that tells them apart may be missing. Equal entries are not always repeated. Compounds without any hit were thinned out: in the full panel of roughly 83,000, 20% have a hit.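 A percent growth of 40 corresponds to 60% growth inhibition; 0 means no net growth; -100 means all cells died. Active threshold: below 10.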 Activity calls are given as the source filed them.

What was measured:
Experiment in all cases: NCI-60 one-dose screen, 48 h (100 = growth as untreated, 0 = no growth, -100 = all killed)
Conditions in all cases: 10 µM unless noted
HCT-15 colon = test system: HCT-15 colon
HT29 colon = test system: HT29 colon
SNB-75 CNS = test system: SNB-75 CNS
SNB-19 CNS = test system: SNB-19 CNS
U251 CNS = test system: U251 CNS
PC-3 prostate = test system: PC-3 prostate
SK-MEL-5 melanoma = test system: SK-MEL-5 melanoma
UACC-62 melanoma = test system: UACC-62 melanoma
LOX IMVI melanoma = test system: LOX IMVI melanoma
SK-MEL-28 melanoma = test system: SK-MEL-28 melanoma

Measured: growth

CCC/C(=N/NC(N)=O)c1ccco1
inactive: HCT-15 colon 103% | HT29 colon 93.7% | SNB-75 CNS 75.2% | SNB-19 CNS 90.1% | U251 CNS 91.8% | PC-3 prostate 86.8% | SK-MEL-5 melanoma 99.5% | UACC-62 melanoma 92.7% | LOX IMVI melanoma 98.1% | SK-MEL-28 melanoma 97.7%

CCOP(C)(=O)/C(Cc1ccc(OC)c(OC)c1)=N\O (stereo not given)
inactive: HCT-15 colon 104% | HT29 colon 106% | SNB-75 CNS 88.7% | SNB-19 CNS 105% | U251 CNS 107% | PC-3 prostate 106% | SK-MEL-5 melanoma 96.1% | UACC-62 melanoma 96% | LOX IMVI melanoma 96.5% | SK-MEL-28 melanoma 111%

Cc1cc(NC(=O)NC(=O)c2ccccc2N(C)C)ccc1Oc1ncc(Br)cn1
active: U251 CNS -43.4% | SK-MEL-5 melanoma 2.16% and 0.678%
inactive: SNB-19 CNS 29.2% and 42.7% | UACC-62 melanoma 30.4% and 37% | LOX IMVI melanoma 27.3% and 49.7% | SK-MEL-28 melanoma 68.1%
-31% (active) and 31% (inactive): HCT-15 colon
-15.9% (active) and 17% (inactive): HT29 colon
-10.1% (active) and 25.9% (inactive): PC-3 prostate
-28.2% (active) and 12.9% (inactive): SNB-75 CNS

C(#CCN1CCOCC1)CCCN1CCOCC1
inactive: HCT-15 colon 91% and 99.6% | HT29 colon 106% and 105% | SNB-75 CNS 83.7% and 104% | SNB-19 CNS 107% and 108% | U251 CNS 102% and 98.7% | PC-3 prostate 99.9% and 93.2% | SK-MEL-5 melanoma 101% and 104% | UACC-62 melanoma 96.3% and 96.5% | LOX IMVI melanoma 102% and 99.6% | SK-MEL-28 melanoma 107% and 110%

CC1(C)CC(=O)NC1=O
inactive: HCT-15 colon 110% | HT29 colon 99.8% | SNB-75 CNS 82% | SNB-19 CNS 101% | U251 CNS 101% | PC-3 prostate 104% | SK-MEL-5 melanoma 100% | UACC-62 melanoma 99.6% | LOX IMVI melanoma 95.9% | SK-MEL-28 melanoma 105%

COc1cc(Cl)ccc1C
inactive: HCT-15 colon 14.3% | HT29 colon 27.1% | SNB-75 CNS 110% | SNB-19 CNS 79% | U251 CNS 78% | PC-3 prostate 74.1% | SK-MEL-5 melanoma 96.3% | UACC-62 melanoma 66.4% | LOX IMVI melanoma 77.1% | SK-MEL-28 melanoma 112%

CCCC(=O)OCC(COC(=O)CCC)OC(=O)CCC
inactive: HCT-15 colon 106% | HT29 colon 102% | SNB-75 CNS 93.5% | SNB-19 CNS 97.6% | U251 CNS 88.3% | PC-3 prostate 85.4% | SK-MEL-5 melanoma 98.5% | UACC-62 melanoma 89.9% | LOX IMVI melanoma 101% | SK-MEL-28 melanoma 108%

CCC(C)NC(=O)c1ccccc1C (stereo not given)
inactive: HCT-15 colon 96.3% | HT29 colon 97.4% | SNB-75 CNS 76.8% | SNB-19 CNS 97.9% | U251 CNS 102% | PC-3 prostate 101% | SK-MEL-5 melanoma 91% | UACC-62 melanoma 100% | LOX IMVI melanoma 95.7% | SK-MEL-28 melanoma 94.3%

COc1cc(C2c3cc4c(cc3C(OC(=O)C[n+]3ccccc3)C3COC(=O)C23)OCO4)cc(OC)c1OC (stereo not given)
inactive: SNB-75 CNS 48.3% | SNB-19 CNS 27.5% | PC-3 prostate 35% | UACC-62 melanoma 15.9% | LOX IMVI melanoma 12.7% | SK-MEL-28 melanoma 61.6%
active: HCT-15 colon 4.19% | HT29 colon 4.68% | U251 CNS 2.86% | SK-MEL-5 melanoma -32.5%

CCOC(=O)NC(N)=O
inactive: HCT-15 colon 105% and 98% | HT29 colon 99.9% and 106% | SNB-75 CNS 84.3% and 87.6% | SNB-19 CNS 103% and 100% | U251 CNS 101% and 96.4% | PC-3 prostate 99.3% and 92.8% | SK-MEL-5 melanoma 101% | UACC-62 melanoma 103% | LOX IMVI melanoma 97.9% and 94.7% | SK-MEL-28 melanoma 112% and 108%

Cc1ccc2cccc([N+](=O)[O-])c2n1
inactive: HCT-15 colon 105% and 96.9% | HT29 colon 99% and 96% | SNB-75 CNS 106% and 79.5% | SNB-19 CNS 109% and 99% | U251 CNS 105% and 103% | PC-3 prostate 99.7% and 102% | SK-MEL-5 melanoma 99.1% and 105% | UACC-62 melanoma 102% | LOX IMVI melanoma 100% and 94.8% | SK-MEL-28 melanoma 109% and 111%

Oc1cccnc1CN1CCOCC1
inactive: HCT-15 colon 105% and 104% | HT29 colon 97.7% and 106% | SNB-75 CNS 88.9% and 81.5% | SNB-19 CNS 101% and 98.9% | U251 CNS 104% and 102% | PC-3 prostate 93.9% and 96.3% | SK-MEL-5 melanoma 106% and 98.4% | UACC-62 melanoma 101% and 94.5% | LOX IMVI melanoma 93.1% | SK-MEL-28 melanoma 107% and 105%

Cc1ccc(C(=O)c2ccc(C)cc2)cc1
inactive: HCT-15 colon 99.8% and 102% | HT29 colon 95.4% and 102% | SNB-75 CNS 86.4% and 99.5% | SNB-19 CNS 86.9% and 105% | U251 CNS 94.1% and 105% | PC-3 prostate 95.8% and 92.5% | SK-MEL-5 melanoma 95.6% and 100% | UACC-62 melanoma 92.7% and 101% | LOX IMVI melanoma 100% and 90.4% | SK-MEL-28 melanoma 111% and 106%

Cc1nc(Nc2ccc(Cl)cc2)c2cnn(-c3ccccc3)c2n1
inactive: HCT-15 colon 94.8% | HT29 colon 97.2% | SNB-75 CNS 86.6% | SNB-19 CNS 102% | U251 CNS 98.8% | PC-3 prostate 99.6% | SK-MEL-5 melanoma 94.4% | UACC-62 melanoma 100% | LOX IMVI melanoma 97.9% | SK-MEL-28 melanoma 102%

S=c1nn[nH]n1C1CCCCC1
inactive: HCT-15 colon 115% | HT29 colon 116% | SNB-75 CNS 95.2% | SNB-19 CNS 111% | U251 CNS 102% | PC-3 prostate 101% | SK-MEL-5 melanoma 105% | UACC-62 melanoma 113% | LOX IMVI melanoma 111% | SK-MEL-28 melanoma 117%

COc1ccc(C(=O)C(O)c2ccc(OC)cc2)cc1 (stereo not given)
inactive: HCT-15 colon 110% and 107% | HT29 colon 106% and 111% | SNB-75 CNS 98% and 94.1% | SNB-19 CNS 109% and 111% | U251 CNS 105% and 95.7% | PC-3 prostate 93.9% and 92.2% | SK-MEL-5 melanoma 105% | UACC-62 melanoma 100% and 105% | LOX IMVI melanoma 96.4% and 98.4% | SK-MEL-28 melanoma 114% and 109%

COc1ccc2nccc(Cl)c2c1
inactive: HCT-15 colon 109% | HT29 colon 104% | SNB-75 CNS 91.1% | SNB-19 CNS 103% | U251 CNS 97.6% | PC-3 prostate 95.3% | SK-MEL-5 melanoma 102% | UACC-62 melanoma 89.6% | LOX IMVI melanoma 97.9% | SK-MEL-28 melanoma 110%

CN(C=O)c1ccccc1
inactive: HCT-15 colon 95.1% | HT29 colon 99.9% | SNB-75 CNS 80.6% | SNB-19 CNS 102% | U251 CNS 93.5% | PC-3 prostate 88.4% | SK-MEL-5 melanoma 94.5% | UACC-62 melanoma 88.7% | LOX IMVI melanoma 89.5% | SK-MEL-28 melanoma 109%

CC(C)(C(=O)c1cccnc1)c1cccnc1
inactive: HCT-15 colon 104% and 105% | HT29 colon 104% and 119% | SNB-75 CNS 107% and 103% | SNB-19 CNS 111% and 115% | U251 CNS 103% and 116% | PC-3 prostate 89.5% and 92.5% | SK-MEL-5 melanoma 98.4% and 106% | UACC-62 melanoma 101% and 103% | LOX IMVI melanoma 102% and 111% | SK-MEL-28 melanoma 112% and 121%

Nc1[nH][nH]c(=O)c1N=Nc1ccccc1
inactive: HCT-15 colon 96.3% and 106% | HT29 colon 107% and 88.8% | SNB-75 CNS 79.3% and 111% | SNB-19 CNS 99.5% and 112% | U251 CNS 109% and 105% | PC-3 prostate 99% and 101% | SK-MEL-5 melanoma 104% and 99.5% | UACC-62 melanoma 96.3% and 109% | LOX IMVI melanoma 105% and 100% | SK-MEL-28 melanoma 111% and 118%

COc1ccc(CCN=Cc2ccc(Cl)cc2)cc1OC
inactive: HCT-15 colon 106% | HT29 colon 107% | SNB-75 CNS 127% | SNB-19 CNS 101% | U251 CNS 105% | PC-3 prostate 116% | SK-MEL-5 melanoma 107% | UACC-62 melanoma 107% | LOX IMVI melanoma 95.8% | SK-MEL-28 melanoma 121%

COc1cc(NCCCCCNC(C)C)c2ncccc2c1
inactive: HCT-15 colon 96.7% and 96.6% | HT29 colon 85.9% and 67.1% | SNB-75 CNS 84.2% and 73.7% | SNB-19 CNS 96.1% and 81.2% | U251 CNS 94.8% and 85.9% | PC-3 prostate 86.3% and 89.1% | SK-MEL-5 melanoma 98.4% and 99% | UACC-62 melanoma 83.7% | LOX IMVI melanoma 87.3% and 82.5% | SK-MEL-28 melanoma 98.5% and 98.7%
